From PubChem BioAssay (NCI)
About 79,000 compounds went through this panel and 15% of them were active in at least one assay; those are over-represented in the sample as a whole. Unmarked numbers belong to inactive results. Active and inactive are the calls of the source. Rule as the data show it: active = growth inhibition above about 70%; inactive = the rest.

Experiments:
[1] = NCI Yeast Anticancer Drug Screen. Data for the rad50 strain (AID 155);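 also: 0% = growth of vehicle-only cultures of the same strain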; details: S. cerevisiae rad50 strain growth inhibition, hits give high values
Summary of the method: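 DNA repair mutant yeast, compound exposure, growth read-out; inhibition is taken relative to vehicle.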

[2] = NCI Yeast Anticancer Drug Screen. Data for the mec2-1 strain (AID 157); details: S. cerevisiae mec2-1 strain, hits give high values
Summary of the method: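 Readout is yeast growth inhibition, normalised to vehicle-treated controls, in the mec2-1 strain exposed to compound.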

[3] = NCI Yeast Anticancer Drug Screen. Data for the sgs1 mgt1 strain (AID 161);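 also: 0% = growth of cultures given vehicle only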; details: S. cerevisiae sgs1 mgt1 strain, hits give high values
Summary of the method: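 Yeast cells carrying a defined DNA-repair defect were exposed to test compounds. Growth inhibition was measured relative to vehicle-treated controls.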

[4] = NCI Yeast Anticancer Drug Screen. Data for the cln2 rad14 strain (AID 165);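 also: 0% = growth equal to vehicle treated cultures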; details: S. cerevisiae cln2 rad14 strain, hits give high values
Summary of the method: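 Relative to vehicle controls, growth inhibition of compound-treated cln2 rad14 yeast was recorded.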

[5] = NCI Yeast Anticancer Drug Screen. Data for the bub3 strain (AID 167); details: S. cerevisiae bub3 mutant strain, hits give high values
Summary of the method: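 In this screen, a yeast mutant lacking normal mitotic checkpoint function is challenged with compound. Relative growth versus vehicle gives the inhibition value.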

[6] = NCI Yeast Anticancer Drug Screen. Data for the mlh1 rad18 strain (AID 175); details: S. cerevisiae mlh1 rad18 strain growth inhibition, hits give high values
Summary of the method: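 Test agents were incubated with a yeast strain of defined genotype (DNA damage repair defect). Inhibition of growth was derived by comparison with vehicle-exposed cultures.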

[7] = at 5.0 µM (retest, dose inferred, filed as 0.5)
[8] = at 50.0 µM (retest, dose inferred, filed as 5.0)

Structure (SMILES) | growth inhibition [1, 7] | growth inhibition [1, 8] | growth inhibition ([1]; at 50.0 µM) | growth inhibition [2, 7] | growth inhibition [2, 8] | growth inhibition ([2]; at 50.0 µM) | growth inhibition [3, 7] | growth inhibition [3, 8] | growth inhibition ([3]; at 50.0 µM) | growth inhibition [4, 7] | growth inhibition [4, 8] | growth inhibition ([4]; at 50.0 µM) | growth inhibition [5, 7] | growth inhibition [5, 8] | growth inhibition ([5]; at 50.0 µM) | growth inhibition [6, 7] | growth inhibition [6, 8] | growth inhibition ([6]; at 50.0 µM)
C/C(=N\OC(=O)c1ccccc1)[N+](=O)[O-] | -50% | 98% (active) | 88.1% (active) | -6% | 100% (active) | 77.8% (active) | -11% | 99% (active) | 72% (active) | -27% | 99% (active) | 81.8% (active) | -61% | 85% (active) | 56.9% | -54% | 98% (active) | 65.4%
O=C(CC1(O)CCCCC1)OC1CCCC1 | -1% | 0% | 58.3% | -1% | -11% | -13.2% | 1% | 0% | 5.85% | -14% | 19% | 62.8% | 5% | -10% | -58.9% | 7% | 10% | 6.2%
COc1cc(Cc2n[nH]c(=S)n2-c2ccccc2)c(S(N)(=O)=O)cc1OC | 4% | 4% | 10.1% | 1% | 4% | 0.85% | 9% | -16% | -2.75% | 0% | 4% | 8.55% | -2% | 3% | 0.15% | 0% | -62% | 11.4%
CC1=CC2N(C=C1)C(c1ccccc1)=NON2c1cc(C)ccn1 (centres undefined) | -20% | -10% | 24.7% | -23% | 14% | 33% | -1% | 23% | 62.5% | -39% | 7% | 25.1% | -44% | -14% | 5.7% | -34% | 38% | 68.9%
C/C(=C\N1CCN(c2ccc(Cl)cc2)C(C)C1)C(=O)c1ccccc1 (centres undefined) | 7% | 89% (active) | 52.9% | 4% | 92% (active) | 30.7% | 15% | 89% (active) | 79.8% (active) | -2% | 86% (active) | 27.8% | -1% | 92% (active) | 24.9% | 4% | 87% (active) | 57.3%
Cc1cc(N(CCOS(C)(=O)=O)CCOS(C)(=O)=O)ccc1C=Nc1ccc(-c2csc(-c3ccc(Br)cc3)n2)cc1 | 49% | 91% (active) | 95.5% (active) | 47% | 95% (active) | 94.2% (active) | 48% | 95% (active) | 81.9% (active) | 37% | 88% (active) | 89.5% (active) | 11% | 85% (active) | 76.9% (active) | 88% (active) | 96% (active) | 96.7% (active)
O=C(c1ccccc1)c1c(CO[N+](=O)[O-])n([O-])c2ccccc2[n+]1=O | 20% | 97% (active) | 98.5% (active) | 14% | 99% (active) | 99% (active) | 10% | 98% (active) | 98.3% (active) | 10% | 96% (active) | 99.2% (active) | -5% | 98% (active) | 97.7% (active) | 48% | 99% (active) | 98.8% (active)
Cc1c(CNc2ccc(Cl)c(Cl)c2Cl)cnc2nc(N)nc(N)c12 | 40% | 86% (active) | 78.5% (active) | 27% | 53% | 44.5% | 19% | 52% | 64.5% | 34% | 60% | 43.4% | 28% | 46% | 51.5% | 30% | 56% | -36.1%
CC(CN(C)C)C(=O)/C=C/c1ccc(C(C)C)cc1 (centres undefined) | 3% | 89% (active) | 93.2% (active) | 6% | 75% (active) | 37.3% | 9% | 93% (active) | 97.2% (active) | 11% | 26% | 25.8% | 0% | 81% (active) | 69% | -1% | 94% (active) | 91.4% (active)
COc1ccc2c(C)c(N=C=S)c(=O)oc2c1 | 35% | 79% (active) | 60.2% | 13% | 78% (active) | 69% | 34% | 81% (active) | 48% | 6% | 33% | 1.75% | 29% | 87% (active) | 89% (active) | 42% | 89% (active) | 74.7% (active)
C/C=C(\CCC1NCCc2c1[nH]c1ccccc21)[Si](C)(C)C (centres undefined) | -20% | 99% (active) | 96.3% (active) | -4% | 99% (active) | 86.5% (active) | 19% | 99% (active) | 93.1% (active) | 4% | 99% (active) | 75.3% (active) | 11% | 98% (active) | 77.8% (active) | -21% | 100% (active) | 95.8% (active)
CC(C)NC(=O)CN1C(=O)NC(C)(c2ccccc2)C1=O (centres undefined) | -4% | -1% | 75.5% (active) | 6% | 8% | 67% | -4% | 11% | 53.5% | 2% | -3% | 90.8% (active) | -3% | 1% | 79.2% (active) | 11% | 13% | 70.3% (active)
C#CCn1cnc2c(N)ncnc21 | -1% | -11% | 6.75% | 3% | -8% | 15.8% | 5% | -13% | 28.4% | 3% | -6% | 84.2% (active) | -4% | -16% | -6.65% | 2% | -14% | 7.3%
N#Cc1ccc(C2Oc3ccc(Cl)cc3C=C2[N+](=O)[O-])cc1 (centres undefined) | 98% (active) | 99% (active) | 84.7% (active) | 100% (active) | 99% (active) | 75.7% (active) | 100% (active) | 99% (active) | 91.2% (active) | 98% (active) | 98% (active) | 88.7% (active) | 98% (active) | 98% (active) | 75.6% (active) | 99% (active) | 99% (active) | 83.3% (active)
O=[N+]([O-])c1ccc2nc(-c3ccc(Cl)cc3)[nH]c2c1 | 0% | 91% (active) | 71.5% (active) | -1% | 89% (active) | 72.8% (active) | -2% | 89% (active) | 75.4% (active) | -6% | 83% (active) | 72.6% (active) | 1% | 95% (active) | 81.9% (active) | -15% | 94% (active) | 78.8% (active)
CCc1cccc(C)c1NC(=O)/C(Cl)=C(\Cl)C(=O)O | 67% | 99% (active) | 99.4% (active) | 65% | 100% (active) | 99.5% (active) | 67% | 100% (active) | 99.7% (active) | 54% | 99% (active) | 99.1% (active) | 94% (active) | 100% (active) | 99.5% (active) | 53% | 100% (active) | 99.4% (active)
Nc1cc(=O)[nH]c(=S)[nH]1.[Pd] | 0% | -4% | 20% | 4% | 5% | 18.6% | 5% | 6% | 13.3% | 0% | 36% | 71% (active) | 3% | 13% | -4.45% | 0% | -4% | 35.6%
Oc1ccccc1C(c1cc2c(cc1O)OCO2)N1CCOCC1 (centres undefined) | -23% | 99% (active) | 87.3% (active) | -28% | 100% (active) | 88.7% (active) | -51% | 99% (active) | 89.8% (active) | -12% | 99% (active) | 91% (active) | -34% | 99% (active) | 91.3% (active) | 1% | 99% (active) | 91.9% (active)
